Results on 8 compounds are retold here after PubChem BioAssay (NCATS).

One test relates to MCC-13. As to the kind of experiment: qHTS assay to identify novel small-molecules to repurpose for Merkel cell carcinoma treatment (AID 1296009). Further: nearly all actives have a fitted effect of over 60% in size. Further: potency means the concentration at half of the fitted maximal effect. The following applies: MCC and control cell lines, CellTiter-Glo viability, 72 h; series mostly up to 46 µM. The method, boiled down: (§1)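 Dose-response viability screen; 72 hr exposure at 37 degree celsius; CellTiter-Glo added, 10 min room temperature, luminescence read; RLUs scaled between no-cell and DMSO wells.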
For orientation: In qHTS, concentration-response curves come from the screen itself.

For another test, the system named is MCC-26. The test is described as above. To be noted: MCC and control cell lines, CellTiter-Glo viability, 72 h; series mostly up to 46 µM. The method, boiled down:
as §1
On the technique in general: Cellular ATP, detected with luciferase, serves as a proxy for viable cell number.

The test system of the next test is MKL-1. Described as above. To be noted: MCC and control cell lines, CellTiter-Glo viability, 72 h; series mostly up to 46 µM. In a few lines: as §1
Another test concerns MKL-2. The description is as above. The following applies: MCC and control cell lines, CellTiter-Glo viability, 72 h; series mostly up to 46 µM. The method, boiled down: as §1
A further test has as its system WaGa. The test is described as above. To be noted: MCC and control cell lines, CellTiter-Glo viability, 72 h; series mostly up to 46 µM. In a few lines: as §1
The next test relates to NIH3T3. The test is described as above. The following applies: MCC and control cell lines, CellTiter-Glo viability, 72 h; at 44.8 µM (top of the series) unless noted. The method, boiled down:
as §1

Another test deals with UISO. The description is as above. To be noted: MCC and control cell lines, CellTiter-Glo viability, 72 h; series mostly up to 46 µM. The method, boiled down: as §1
A further test relates to C33A. As to the kind of experiment: Primary qHTS to identify gynecologic anti-cancer compounds using libraries of approved drugs and bioactive compounds (AID 1345084). Further: nearly all actives have a fitted effect of over 55% in size. The following applies: Gynecologic cancer cell panel viability, ATPlite luminescence, 48 h; series mostly up to 57.5 µM. In a few lines: (§2)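 Cell viability after 48 h drug treatment, ATPlite luminescence readout; five doses.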

The next test relates to CASKI. Described as above. To be noted: Gynecologic cancer cell panel viability, ATPlite luminescence, 48 h; series mostly up to 57.5 µM. The method, boiled down:
as §2

Records with an inconclusive call do not appear. The source made the active and inactive calls. The call rests on the fitted dose curve; in most records, active means well fitted curve in the direction sought with a large enough effect; inconclusive means small, poorly fitted or top-dose-only effect, or another doubt; inactive means no such curve, though single readings can be large; an effect the other way counts as inactive or inconclusive.

For the compound `CC(=O)O[C@]1(C(C)=O)CC[C@H]2[C@@H]3C=C(C)C4=CC(=O)CC[C@]4(C)[C@@H]3CC[C@@]21C`, the Potency entry in the test with MCC-13 and with MCC-26 was “inactive” throughout. Further, the Potency in the test with MKL-1 was 3320 nM (active); in the test with MKL-2 it was 2350 nM (active); in the test with WaGa, 1870 nM (active).
Consider `COc1ccc([C@@H]2CNC(=O)C2)cc1OC1CCCC1`, for which the Potency entry with MCC-13, in the test on MCC-26 and in the test on MKL-1 was “inactive” in each case. The call in the test on NIH3T3 was inactive.
With `CC(C)C[C@H](NC(=O)CNC(=O)c1cc(Cl)ccc1Cl)B1OC(=O)CC(CC(=O)O)(C(=O)O)O1` (stereo partly drawn), the Potency is 1180 nM (active) with MCC-13; 590 nM (active) with MCC-26; 743 nM (active) with MKL-1; 187 nM (active) in the test with MKL-2; 209 nM (active) in the test with WaGa.
Consider `CCCCC(=O)O[C@]1(C(=O)CO)[C@@H](C)C[C@H]2[C@@H]3CCC4=CC(=O)C=C[C@]4(C)[C@@]3(F)[C@@H](O)C[C@@]21C`, for which the Potency entry in the test with MCC-13, in the test on MCC-26, with MKL-1, in the test with MKL-2, in the test on UISO and in the test on WaGa was “inactive” each time. Further, the Potency entry in the test on C33A and in the test on CASKI was “inactive” throughout.
Regarding `O=C(C=Cc1ccc(CN(CCO)CCc2c[nH]c3ccccc23)cc1)NO`, the Potency was 1660 nM (active) in the test with MCC-13; 1180 nM (active) in the test with MCC-26; 418 nM (active) with MKL-1; 105 nM (active) in the test on MKL-2; 1180 nM (active) with UISO; 105 nM (active) in the test with WaGa.
Consider `OCCN1C[C@H](O)[C@@H](O)[C@H](O)[C@@H]1CO`, for which the Potency entry with MCC-13, with MCC-26, with MKL-1, in the test on MKL-2, in the test on UISO and in the test on WaGa was “inactive” each time.
As for `CC(O)(C#Cc1ccc2c(c1)N(c1nc(N)ncc1Cl)CC2)c1nccs1` (stereo not drawn), the Potency entry in the test with MCC-13, in the test on MCC-26, with MKL-1, in the test on MKL-2, with UISO and with WaGa was “inactive” each time. The Potency result with C33A and with CASKI was “inactive” each time.
Turning to `C[C@H](NC(=O)Cc1cc(F)cc(F)c1)C(=O)N[C@H](C(=O)OC(C)(C)C)c1ccccc1`, the Potency entry with MCC-13, in the test on MCC-26, with MKL-1, in the test with MKL-2, in the test on UISO and in the test with WaGa was “inactive” in each case.
